HT1080 IDH1KD tx – kills HT-1080 cells with IDH1 knockdown; HT-1080 IDH1 knockdown viability, ATP luminescence, 48 h; Potency, µM (doses to about 46.1 µM), inactives show at the highest dose activity, negative = toxicity, hits mostly cytotoxic; 2% of 360,000 active; AID 686971;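 further: potency means the concentration at half of the fitted maximal effect; 0% = DMSO wells and -100% = cell-free medium wells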
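Assay cells: HT-1080 with IDH1 knockdown, 750 per well, RPMI/5% FBS. Exposure: 48 h at 37 °C following 2 h pre-incubation. Read: CellTiter-Glo luminescence; fitted concentration-response, curve class assigned.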
HT1080NT lethal – kills 2HG-producing HT-1080-NT fibrosarcoma cells; HT-1080-NT fibrosarcoma viability, CellTiter-Glo ATP luminescence, 48 h; Potency, µM (series often up to 46.1 µM), inactives show at the top dose activity, negative = less viability, usual class: cytotoxic; 1.6% of 360,000 active;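 further: NT is the 2HG producing partner of a matched IDH1 knockdown line; potency means the concentration at half of the fitted maximal effect; 0% = DMSO-treated cells and -100% = media-only wells without cells; nearly all actives have a fitted effect of over 55% in size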
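Toxicity toward the 2HG-producing NT line was scored as %Activity, normalised to DMSO and no-cell wells, from CellTiter-Glo luminescence after 48 hours' treatment.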
DT40 TDP1 CPT – DT40-hTDP1 cell growth loss with CPT | chicken DT40 Tdp1-/-;hTDP1 cells + 20 nM CPT, ATP luminescence, 48 h | Potency, µM (doses to about 46.2 µM), without a hit: top-dose activity change, negative = growth inhibition, most hits filed as inhibitors | 12% of 420,000 active; further: potency means the concentration at half of the fitted maximal effect; nearly all actives have a fitted effect of over 55% in size
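Chicken DT40 Tdp1-/- cells complemented with human TDP1, 400 cells/well, exposed to compounds plus 20 nM camptothecin for at least 48 h at 37 C; viability read as ATP content by CellTiter-Glo luminescence.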
DT40 TDP1 no CPT – qHTS for Inhibitors of human tyrosyl-DNA phosphodiesterase 1 (TDP1): qHTS in cells in absence of CPT | DT40 Tdp1-/- hTDP1 cells, no CPT, ATP luminescence, 48 h | Potency, µM (doses to about 46.2 µM), for the others: top-dose activity change, negative = growth inhibition, usual class: inhibitors | 15% of 420,000 active | AID 686978, 2013; further: potency means the concentration at half of the fitted maximal effect; nearly all actives have a fitted effect of over 55% in size
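Growth kinetics read by CellTiter-Glo luminescence after ≥48 hr at 37 °C. Cells: DT40 Tdp1-/- stably carrying human TDP1, 400 per well, compound exposure in the absence of CPT (DMSO vehicle).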
IL1B secr inh – inhibitors of inflammasome signaling (IL-1 beta secretion); THP-1 LPS/ATP IL-1B secretion, AlphaLISA, 16 h; active compounds read low; AID 743279; 4.7% of 360,000 active; activity change, % at 57.5 µM; in the data active means activity change below about -50%; inconclusive means mostly about -30% to -49%
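THP-1 cells pretreated 1 hr with compounds (up to 57.5 uM final), then stimulated with LPS (250 ng/mL final) plus ATP (1.25 mM final); secreted IL-1B measured by AlphaLISA after 16 hr, decreased signal indicating inhibition.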
ELG1 DNA repair – ELG1-dependent DNA repair inhibition; HEK293T ELG1-luciferase reporter, luminescence, 16 h; DNA damage induced by 5-fluorouridine; Potency, µM (series often up to 46.1 µM), inactives show at the top dose activity change, negative = inhibition, usual class: inhibitors; 2.3% of 330,000 active; further: potency means the concentration at half of the fitted maximal effect; nearly all actives have a fitted effect of over 55% in size
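Luminescence from the luciferase reporter, measured 30 min after ONE-Glo reagent at room temperature, was the read-out. Beforehand, 2,000 cells per well were exposed for 16 hr at 37 °C to 5-fluorouridine together with compound or vehicle.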
* = called active by the depositor; [ ] = dose if it differs, or a comment. The list is not random: actives were taken first. Their share in the collection is about 19%. Unless noted, the call rests on the fitted dose curve; in most records, active means well fitted curve in the direction sought with a large enough effect; inconclusive means small, poorly fitted or top-dose-only effect, or another doubt; inactive means no such curve, though single readings can be large; an effect the other way counts as inactive or inconclusive. Unless noted, on the % scale 0 is the no-effect control and ±100 the full control effect.

For O=C(NCc1ccncc1)[C@@H]1CCCN1C(=O)[C@@H]1CCCN1C(=O)c1cccc2ccccc12 the results were HT1080 IDH1KD tx 3%, HT1080NT lethal 4%, DT40 TDP1 CPT -25%, DT40 TDP1 no CPT -26% and IL1B secr inh -103*.
Cc1ccccc1NC(=O)COC(=O)c1ccccc1OCC(=O)Nc1ccc(Br)cc1 was read as DT40 TDP1 CPT -4% and DT40 TDP1 no CPT 5%.
Screening Cc1cc(=O)n(CC(=O)NC(C)c2ccccc2)c2c1c(C)nn2C (stereo unspecified) returned DT40 TDP1 CPT 15µM* and DT40 TDP1 no CPT 8.2µM*.
For COc1ccc(CN(C)C(=O)COC(=O)c2cc([N+](=O)[O-])ccc2N2CCCC2)c(OC)c1OC the results were HT1080 IDH1KD tx -26%, HT1080NT lethal -2%, DT40 TDP1 CPT inconclusive, DT40 TDP1 no CPT 21µM*, IL1B secr inh -21 and ELG1 DNA repair 15µM*.
`CC(C)CN(C(=O)c1ccc(Br)o1)C1CCS(=O)(=O)C1` (stereo unspecified) gave HT1080 IDH1KD tx -11%, HT1080NT lethal -1%, DT40 TDP1 CPT 1%, DT40 TDP1 no CPT 2%, IL1B secr inh -13 and ELG1 DNA repair 9%.
C[C@@H]1CN([C@H](C)CO)C(=O)c2c(c3ccccc3n2C)-c2ccccc2CO[C@H]1CN(C)C(=O)NC1CCCCC1 was read as HT1080 IDH1KD tx 3%, HT1080NT lethal -13%, DT40 TDP1 CPT 18µM*, DT40 TDP1 no CPT 26µM* and IL1B secr inh 21.
`COc1cc2[nH]c(=S)n(Cc3ccco3)c(=O)c2cc1OC` gave HT1080 IDH1KD tx inconclusive, HT1080NT lethal -27%, DT40 TDP1 CPT -9%, DT40 TDP1 no CPT -21%, IL1B secr inh -2 and ELG1 DNA repair 5%.
For CC(C)CC(N)c1csc(Nc2cnccn2)n1 (stereo unspecified) the results were HT1080 IDH1KD tx -11%, HT1080NT lethal -27%, DT40 TDP1 CPT 13µM*, DT40 TDP1 no CPT 9.2µM* and IL1B secr inh -16.
For C=CCNCc1cccn1-c1sc2c(c1C#N)CCCC2 the results were HT1080 IDH1KD tx inconclusive, HT1080NT lethal 1%, DT40 TDP1 CPT 21µM*, DT40 TDP1 no CPT 21µM*, IL1B secr inh -20 and ELG1 DNA repair inconclusive.
Screening Cc1ccccc1Nc1cc(C(=O)NC2CCCCC2)c2ccccc2n1 returned DT40 TDP1 CPT inconclusive and DT40 TDP1 no CPT 21µM*.
For COc1ccc(N2CCN(Cc3nc4c(c(=O)[nH]c(=O)n4C)n3CC(C)C)CC2)cc1 the results were DT40 TDP1 CPT -5% and DT40 TDP1 no CPT -7%.
`COc1ccccc1C(=O)N1CCN(Cc2c[nH]c3ccccc23)CC1` gave HT1080 IDH1KD tx 13%, HT1080NT lethal 10%, DT40 TDP1 CPT 15µM*, DT40 TDP1 no CPT 16µM*, IL1B secr inh -1 and ELG1 DNA repair inconclusive.
For CC(C)CCCC(C)C1CCC2C3CC=C4CC(=O)CC[C@@]4(C)C3CC[C@@]12C (stereo partly specified) the results were DT40 TDP1 CPT 4% and DT40 TDP1 no CPT -1%.
CCOC(=O)C1CCCN(C(=O)c2cc(C)oc2C)CC1 (stereo unspecified) was read as HT1080 IDH1KD tx 13%, HT1080NT lethal 24%, DT40 TDP1 CPT -19%, DT40 TDP1 no CPT -6% and IL1B secr inh 1.
`CCOc1ccc(N(CC(=O)Nc2ccccc2Cl)S(C)(=O)=O)cc1` gave HT1080 IDH1KD tx inconclusive, HT1080NT lethal inconclusive, DT40 TDP1 CPT 18µM*, DT40 TDP1 no CPT 26µM*, IL1B secr inh 2 and ELG1 DNA repair 4%.
For CC(=O)c1cc(-c2ccccc2)n(CCC(=O)Nc2ccc(C(C)C)cc2)c1C the results were DT40 TDP1 CPT 8.2µM* and DT40 TDP1 no CPT 5.8µM*.
`O=C1CCC(C(=O)N2CCCCO2)CN1Cc1cccc(F)c1` (stereo unspecified) gave HT1080 IDH1KD tx 2%, HT1080NT lethal 0%, DT40 TDP1 CPT 0%, DT40 TDP1 no CPT 13%, IL1B secr inh -4 and ELG1 DNA repair inconclusive.
`COC(=O)[C@@]12CCCCN1[C@H](c1ccc(-c3cccc(Cl)c3)cc1)[C@@H]1C(=O)N(C)C(=O)[C@@H]12` gave HT1080 IDH1KD tx 20%, HT1080NT lethal 20%, DT40 TDP1 CPT 21µM*, DT40 TDP1 no CPT 13µM*, IL1B secr inh inconclusive and ELG1 DNA repair 14%.
For Cc1cccc(NC(=S)N2CCC(NC(=O)c3ccco3)CC2)c1 the results were HT1080 IDH1KD tx 12%, HT1080NT lethal 14%, DT40 TDP1 CPT 8%, DT40 TDP1 no CPT -27%, IL1B secr inh -6 and ELG1 DNA repair -1%.
Screening CCN(CC)CCN(C(=O)c1ccc2c(c1)CCCC2)c1nc2ccc(C)cc2s1 returned HT1080 IDH1KD tx -21%, HT1080NT lethal -15%, DT40 TDP1 CPT inconclusive, DT40 TDP1 no CPT 23µM*, IL1B secr inh -16 and ELG1 DNA repair 22%.
For CCc1ccccc1NC(=O)Nc1nnc(N2CCCC2)s1 the results were DT40 TDP1 CPT -3% and DT40 TDP1 no CPT -2%.
Screening CCC(CO)Nc1ccn2nc(-c3cccs3)cc2n1 (stereo unspecified) returned HT1080 IDH1KD tx 0%, HT1080NT lethal 22%, DT40 TDP1 CPT -21%, DT40 TDP1 no CPT -26% and IL1B secr inh -50*.
For CCOc1ccc(-c2nonc2NC(=O)c2oc3c(C)c(C)ccc3c2C)cc1OCC the results were DT40 TDP1 CPT 15µM* and DT40 TDP1 no CPT 16µM*.
`O=[N+]([O-])c1ccc2c(c1)C=C/C2=C\c1ccc(C=S)cc1` gave DT40 TDP1 CPT inconclusive and DT40 TDP1 no CPT 11µM*.
For CC1=NN(c2ccccc2)C(=O)C1N=Nc1ccc(N)cc1 (stereo unspecified) the results were HT1080 IDH1KD tx 23µM*, HT1080NT lethal -17%, DT40 TDP1 CPT 15µM*, DT40 TDP1 no CPT 10µM*, IL1B secr inh 0 and ELG1 DNA repair 26%.
CCCCCCN1C[C@@H](O)[C@H](n2cc(COC(=O)c3ccccc3)nn2)C[C@@H]1c1ccccc1 was read as HT1080 IDH1KD tx -4%, HT1080NT lethal 23%, DT40 TDP1 CPT inconclusive, DT40 TDP1 no CPT inconclusive and IL1B secr inh 10.
Screening COc1ccc(C2CC(C(F)(F)F)n3nc(C(=O)O)cc3N2)cc1OC (stereo unspecified) returned HT1080 IDH1KD tx 2%, HT1080NT lethal 6%, DT40 TDP1 CPT -11%, DT40 TDP1 no CPT 5%, IL1B secr inh 12 and ELG1 DNA repair 4%.
O=S(=O)(c1ccc(SCCOc2ccc(Br)cc2)nc1)N1CCCC1 was read as HT1080 IDH1KD tx -28%, HT1080NT lethal -7%, DT40 TDP1 CPT inconclusive, DT40 TDP1 no CPT 16µM*, IL1B secr inh -14 and ELG1 DNA repair -10%.

Bioassay records (PubChem)
